Screen size: about 310,000 compounds; about 14,000 (4.5%) showed an effect of 50% or more. The effect is printed as a negative number. The sample as a whole holds a higher share of strong results than the screen did.
The compounds below were run against human ether-à-go-go-related gene (hERG) potassium channel (human, UniProt Q12809) (assay: primary screen, population patch clamp on CHO cells stably expressing hERG; higher = less effect of the substance).
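Also: peak tail current of the secondary pulse compared with the same well before compound.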

human ether-à-go-go-related gene (hERG) potassium channel, sequence (Q12809 whole entry, looked up): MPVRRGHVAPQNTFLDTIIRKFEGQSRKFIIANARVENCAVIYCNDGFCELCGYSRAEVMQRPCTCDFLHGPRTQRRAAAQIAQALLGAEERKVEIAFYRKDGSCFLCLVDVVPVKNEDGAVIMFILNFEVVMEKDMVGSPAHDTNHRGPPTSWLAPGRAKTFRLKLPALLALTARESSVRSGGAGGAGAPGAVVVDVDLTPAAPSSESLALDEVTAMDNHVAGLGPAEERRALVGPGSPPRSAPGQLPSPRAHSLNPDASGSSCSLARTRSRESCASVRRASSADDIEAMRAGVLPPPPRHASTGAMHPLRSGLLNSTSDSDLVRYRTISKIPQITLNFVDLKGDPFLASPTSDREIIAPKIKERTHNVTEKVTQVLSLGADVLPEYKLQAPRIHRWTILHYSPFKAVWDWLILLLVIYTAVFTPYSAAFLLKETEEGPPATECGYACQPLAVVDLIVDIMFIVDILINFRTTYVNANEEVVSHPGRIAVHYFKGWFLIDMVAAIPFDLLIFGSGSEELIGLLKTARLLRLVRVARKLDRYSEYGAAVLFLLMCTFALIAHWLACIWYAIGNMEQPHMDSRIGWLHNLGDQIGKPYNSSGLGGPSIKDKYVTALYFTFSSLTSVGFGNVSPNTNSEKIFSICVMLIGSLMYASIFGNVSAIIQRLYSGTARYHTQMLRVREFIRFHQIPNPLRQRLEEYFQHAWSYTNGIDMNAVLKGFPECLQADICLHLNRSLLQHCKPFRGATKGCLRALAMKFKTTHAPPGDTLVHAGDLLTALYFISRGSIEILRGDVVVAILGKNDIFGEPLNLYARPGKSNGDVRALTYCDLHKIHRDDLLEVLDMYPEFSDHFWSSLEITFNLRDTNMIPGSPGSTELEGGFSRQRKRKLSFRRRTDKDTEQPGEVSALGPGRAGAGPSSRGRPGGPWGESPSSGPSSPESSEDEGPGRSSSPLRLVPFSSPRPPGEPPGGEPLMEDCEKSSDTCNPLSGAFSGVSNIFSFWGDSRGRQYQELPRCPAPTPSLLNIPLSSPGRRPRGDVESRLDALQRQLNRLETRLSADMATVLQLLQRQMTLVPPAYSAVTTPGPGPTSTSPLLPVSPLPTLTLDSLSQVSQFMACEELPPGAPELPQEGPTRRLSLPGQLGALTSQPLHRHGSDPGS

Row | Compound | hERG current change (%, negative = inhibition) at 10uM [%]
1 | CCn1cc(C(=O)NCCN(CC(C)C)CC(C)C)c(=O)c2cc(S(=O)(=O)N3CCOCC3)ccc21 | -14.1
2 | O=C(CN1CCCCCC1)NCc1ccccc1 | 10.1
3 | COc1cc(NC(=O)Cn2cnc(S(=O)(=O)N3CCC(C)CC3)c2)cc(OC)c1OC | 20.6
4 | CSc1ccc(C(=O)C2CCCN(C(=O)Cn3cnnn3)C2)cc1 (centres unmarked) | -12.8
5 | CCN(CC)c1ccc2c(C)c(CN3CCOCC3)c(=O)oc2c1 | -11.1
6 | O=C(NO)c1ccc(OC(F)F)cc1 | 7.91
7 | CC(C)Cn1c(N)c(C(=O)COC(=O)c2cc(C(F)(F)F)nc3c(C(F)(F)F)cccc23)c(=O)n(C)c1=O | 7.27
8 | Cc1cc(C(F)F)n2ncc(C(=O)NCCc3ccccc3Cl)c2n1 | -56.7
9 | CCOC(=O)c1sc(NC(=O)C2C3C=CC(C3)C2C(=O)O)nc1C (centres unmarked) | 16.2
10 | CCN(CC)S(=O)(=O)c1ccc(N2CCOCC2)c(NC(=O)Cc2cccc3ccccc23)c1 | -1.03
11 | Cc1ccc2cc3cc(C(=O)NCCCN4CCCCCC4)oc3nc2c1 | -50.6
12 | COCCn1c(Cc2ccccc2)nnc1SCC(=O)Nc1cc(C)on1 | -5.36
13 | Brc1cc(Br)c2ncnc(N3CCCCC3)c2c1 | -11.8
14 | COc1ccc(OCC(=O)N2CCN(C(=O)COc3ccccc3)CC2)cc1 | -47.5
15 | COc1ccccc1C(=O)NCc1ccccn1 | 18.4
16 | COc1ccc(CCNC(=O)C2CCN(S(=O)(=O)c3ccc(C)cc3)CC2)cc1 | 0.741
17 | CCN(CC)c1ccc(C(=O)OCC(=O)Nc2sccc2C#N)cc1 | 12.2
18 | CCN1CCN(c2cc(C)c3cc(NC(=S)N(C)Cc4ccccc4)ccc3n2)CC1 | -77.7
19 | COc1ccccc1CC(=O)Nc1ccc(S(=O)(=O)N2CC(C)CC(C)C2)cc1 (centres unmarked) | -7.25
20 | COc1ccc(CCN(Cc2ccc(C(C)C)cc2)S(=O)(=O)c2ccc(S(=O)(=O)N(C)C)cc2)cc1OC | -11.1

Row | Compound | hERG current change (%, negative = inhibition) at 10uM [%]
21 | COc1cc(CC(NC(C)=O)C(=O)NC2CCN(S(=O)(=O)c3ccc(NC(C)=O)cc3)CC2)cc(OC)c1 (centres unmarked) | 21.7
22 | CCOC(=O)C1=C(c2ccccc2)OC(N)=C(C#N)C1c1cccs1 (centres unmarked) | 3.11
23 | O=C(CSc1ccccn1)NCc1ccc2c(c1)OCO2 | 3.5
24 | Cc1ccc(-c2nn(-c3cc(Cl)ccc3[N+](=O)[O-])c(=O)c3ccccc23)cc1 | -22.1
25 | CCNC(=O)N1CCC(n2nccc2NC(=O)CCOc2ccccc2)CC1 | 9.99
26 | CCN(CC(=O)NCc1ccc(Cl)cc1)C(=O)Cc1ccccc1[N+](=O)[O-] | -63.4
27 | Cc1ccc2sc(N(CCCN(C)C)C(=O)CCS(=O)(=O)c3ccccc3)nc2c1C | -6.04
28 | O=C(CN1CCN(c2ccccc2)CC1)Nc1ccccc1Sc1ccccc1 | 9.55
29 | CCC(C)NC(=O)c1cn(CCOC)c(=O)c2c1c1ccccc1n2C (centres unmarked) | 20.4
30 | Cc1cccc(N2CCN(CC(=O)NCC3CCCCC3)CC2)c1C.Cl | -6.63
31 | COC(=O)c1cc2c(ccn2-c2ccc(F)cc2)n1CC(=O)OC(C)C | 27.3
32 | CCNC(=O)c1ccccc1NC(=O)c1cccc(S(=O)(=O)N2CCOCC2)c1 | -71.5
33 | COC(=O)c1[nH]c2ccccc2c1NC(=O)CN1CCC(C(N)=O)(N2CCCCC2)CC1 | -35.1
34 | Cc1ccc(C(=O)OCC(=O)NCc2ccco2)cc1 | -8.9
35 | O=C(N1CCOCC1)N(Cc1ccco1)CC1CCCO1 (centres unmarked) | -48.5
36 | COc1ccc(N2CCN(C(=O)CCNC(=O)c3ccc(Br)cc3)CC2)cc1 | -20.2
37 | Oc1ccccc1-[n+]1c(-c2ccccc2)cc(-c2ccccc2)cc1-c1ccccc1.[O-][Cl+3]([O-])([O-])[O-] | -71.2
38 | COC(=O)[C@H](CCSC)NC(=O)Nc1ccc(C)c(C)c1 | -83.6
39 | O=C(C1CC(=O)N(c2ccc(F)cc2)C1)N1CCCCC1 (centres unmarked) | -0.378
40 | COc1ccc2c(c1)O[C@@H](c1cccc(C(F)(F)F)c1)[C@H](OC(=O)NCCc1ccc(OC)c(OC)c1)C2=O | -0.231

Row | Compound | hERG current change (%, negative = inhibition) at 10uM [%]
41 | O=C(CN(c1ccc2c(c1)OCCO2)S(=O)(=O)c1ccccc1)NCc1ccco1 | 4.37
42 | COc1c(C)cc(C(=O)C2CCCN(C(=O)/C=C/c3ccccn3)C2)cc1C (centres unmarked) | -15.8
43 | Cc1ccc(Nc2nc(NCCO)c3ccccc3n2)cc1C.Cl | -52.4
44 | CCOC(=O)CC(NC(=O)Cc1cccs1)c1ccccc1Cl (centres unmarked) | 5.29
45 | COc1ccccc1N1CCN(Cc2ccc(Cl)cc2Cl)CC1 | -12.7
46 | Cl.Clc1cccc(OCCN2CCCC2)c1 | 2.13
47 | Fc1ccc(N2CCN(Cc3ccc4c(c3)OCO4)CC2)cc1 | -51.3
48 | COc1ccccc1NS(=O)(=O)c1cccc(C(=O)NN=C2CCCC2)c1 | 0.33
49 | COc1ccc(-c2nnc(SCC(=O)c3cc(C)n(Cc4cccs4)c3C)o2)cc1 | 5.36
50 | O=C(CCN1C(=O)COc2ccccc21)NCCCN1CCN(c2ccccc2F)CC1 | -42.7
51 | CCCn1c(CN2CCN(c3cccc(Cl)c3)CC2)nc2c1c(=O)n(C)c(=O)n2C | -63.6
52 | O=C(O)CN1CCN(Cc2ccccc2F)C1=O | 24.7
53 | O=C(Cc1cccs1)Nc1nnc(COc2ccccc2)s1 | 3.05
54 | CCN(CC(=O)NCc1ccc(F)cc1)C(=O)c1cccnc1SC | -62.9
55 | CCN(CC)CCN(C(=O)c1ccc2ccccc2c1)c1nc2cc3c(cc2s1)OCO3.Cl | -38.6
56 | CN1CCN(C(=O)c2ccc(Oc3ccc([N+](=O)[O-])cc3)cc2)CC1 | -50.6
57 | COc1ccc(OC)c(C(O)c2coc3ccc(O)c(CN4CCOCC4)c23)c1 (centres unmarked) | -11.4
58 | CC1CCC2(CC1)NC(=O)N(CC(=O)N1CCN(C(=O)c3cccs3)CC1)C2=O (centres unmarked) | -9.44
59 | CCc1ccc(N(C(=O)Cc2cccs2)C(C(=O)NC2CCCCC2)c2cn(C)nc2C)cc1 (centres unmarked) | -21.4
